Bst PK mod: modulators of Bacillus stearothermophilus pyruvate kinase; purified pyruvate kinase, luminescence ATP production; ribose 5-phosphate activator present at AC10; 51,000 compounds, 1.2% hits; Potency, µM; in the data active = potency below about 11 µM; inconclusive = mostly about 12 µM to 25 µM;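 the screen sought inhibitors and activators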
FLuc inh: blocks Photinus pyralis firefly luciferase activity; P08659; 72,000 compounds, 2.2% hits; purified firefly luciferase, luminescence, 8 min; Potency, µM (series often up to 57.1 µM), actives largely listed as inhibitors; active = well fitted inhibition curve with a large enough effect; inconclusive = small, poorly fitted or top-dose-only effect; note: nearly all actives have a fitted effect of over 40% in size
Target sequence (P08659 whole entry, looked up): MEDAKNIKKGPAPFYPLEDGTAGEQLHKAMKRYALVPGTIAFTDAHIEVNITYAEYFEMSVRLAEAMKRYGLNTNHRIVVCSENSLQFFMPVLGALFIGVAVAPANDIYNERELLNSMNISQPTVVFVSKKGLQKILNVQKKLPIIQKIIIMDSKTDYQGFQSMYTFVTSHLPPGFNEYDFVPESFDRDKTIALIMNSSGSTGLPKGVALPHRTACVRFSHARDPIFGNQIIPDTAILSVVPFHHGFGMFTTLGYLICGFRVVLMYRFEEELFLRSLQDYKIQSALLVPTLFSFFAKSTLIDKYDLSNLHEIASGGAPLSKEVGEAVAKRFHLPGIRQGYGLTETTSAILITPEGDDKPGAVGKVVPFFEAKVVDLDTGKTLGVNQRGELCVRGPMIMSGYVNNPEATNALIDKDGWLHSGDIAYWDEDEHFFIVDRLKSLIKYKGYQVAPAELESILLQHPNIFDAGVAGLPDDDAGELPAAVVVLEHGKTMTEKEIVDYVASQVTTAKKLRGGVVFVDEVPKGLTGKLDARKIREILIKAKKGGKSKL
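Compounds were tested as concentration series (qHTS) against purified P. pyralis luciferase with luciferin and 10 uM ATP in 50 mM imidazole pH 7.2, 50 mM KCl, 7 mM MgCl2, 0.01% Tween 20, 0.05% BSA. Luminescence was read after 8 min at ambient temperature.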
GBA mod: alters purified human glucocerebrosidase activity; P04062; purified enzyme, resorufin glucoside fluorescence (screen aimed at inhibitors), 20 min; Potency, µM; 48,000 compounds, 1.1% hits; in the data active = potency below about 15 µM; inconclusive = mostly about 16 µM to 33 µM;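 note: the screen sought inhibitors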
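Wild-type enzyme at 0.2 nM final in 50mM citric acid/KH2PO4, 10mM sodium taurocholate, 0.01% tween-20, pH 5.9, with resorufin beta-D-glucopyranoside at 30 uM final. Compounds titrated, 20 min at RT, red fluorescence read; AC50 from titration.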
Numbers stand for hits; i = inactive; ? = inconclusive; nt = no result given; [ ] = another dose, or the depositor's remark. Hits are enriched below; roughly 3.2% of the tested compounds scored in any of these assays.

SMILES | Bst PK mod | FLuc inh | GBA mod
COCCNc1ncnc2ccc(-c3ccccc3C(F)(F)F)cc12 | nt | i[2.29 µM] | nt
CCOc1ccc(NC(=O)c2cnsn2)cc1 | ? | 15.8µM | nt
Cc1ccnc(N2CCCC(C(=O)Nc3nnc(C)s3)C2)n1 (stereo not given) | i | i | nt
COCC(=O)N1CCC2(CC1)CCN(C(=O)Nc1cccc(C#N)c1)CC2 | nt | i[11.4 µM] | nt
Nc1nc(-c2ccc(Cl)cc2)cc(C(F)(F)F)n1 | i | i | i
Cc1occc1C(=O)Nc1cc(C(C)(C)C)on1 | nt | 16µM | i
COCC(=O)N1CCC2(CCCN(Cc3ccccc3)C2)CC1 | nt | i[11.4 µM] | nt
COc1ccc(OC)c(-c2cc(C(=O)N3CCN(c4ncccn4)CC3)c3ccccc3n2)c1 | i | i | i
O=C(O)CCCC[C@H]1CCSS1 | nt | i | nt
COc1ccc(-c2ccc(SCC(=O)Nc3cc(C)on3)nn2)cc1OC | i | 13µM | i
Nc1ccccc1S[C@@H](C[N+](=O)[O-])c1ccc2c(c1)OCO2 | nt | i[11.4 µM] | nt
CCCOc1ccc(-c2nnc(-c3ccncc3)o2)cc1 | 1.6 | i | i
Cc1ccc(-c2nc3cc(NC(=O)C(C)C)ccc3o2)cc1 | nt | 5µM | nt
Cc1cccc(NC(=O)C2CCN(S(=O)(=O)c3cccc4nsnc34)CC2)n1 | ? | i | i
COc1cccc(OC)c1C(=O)N1CCN(c2ccccn2)CC1 | i | i | i
CC(C)C1=C[C@@]23CC[C@@H]4[C@](C)(CCC[C@@]4(C)C(=O)O)[C@@H]2C[C@@H]1[C@@H](C(=O)O)[C@@H]3C(=O)O | nt | i[11.4 µM] | nt
CCN(CC)c1ccc2cc(C(=O)Nc3ccccn3)c(=O)oc2c1 | i | 1µM | nt
CCN(CC)c1ccc2cc(-c3nnc(-c4ccncc4)o3)c(=O)oc2c1 | i | i | nt
N#CCSc1nc2cc(C(=O)N3CCC(C(N)=O)CC3)ccc2c2nc3ccccc3n12 | 0.47 | i | i
Nc1ccccc1C(=O)/C=C\c1ccc2c(c1)OCO2 | nt | 3.16µM | nt
COc1ccc(OC)c(NC(=O)c2ccc(CN3CCOCC3)cc2)c1 | nt | i | nt
CN(C)c1ncc2nc(-c3ccccc3)c(=O)n(C3CC3)c2n1 | nt | i[11.4 µM] | nt
O=S(=O)(c1ccccc1)N1CCC2(CCCN(c3ncccn3)C2)CC1 | nt | i[11.4 µM] | nt
O=C(Nc1ccccc1)N1CC[C@@]2(CCCN(C(=O)c3ccco3)C2)C1 | nt | i[11.4 µM] | nt
COc1ccc(-c2nnc(Nc3nc4c(OC)cccc4s3)o2)c(OC)c1 | i | 12.6µM | i
SMILES | Bst PK mod | FLuc inh | GBA mod
CCOC(=O)c1[nH]c2cc3c(cc2c1NC(=O)CN1CC(C)CC(C)C1)OCO3 (stereo not given) | 3.5 | i | nt
CC(=NC1CCCC1)c1c(C)[nH]n(-c2nc3ccccc3s2)c1=O | i | 12.6µM | nt
FC(F)(F)c1ccccc1-c1cncnc1NCCN1CCOCC1 | nt | i[2.29 µM] | nt
c1nc(N2CCNCC2)c2cc(-c3ccc4c(c3)OCO4)ccc2n1 | nt | i[2.29 µM] | nt
COc1ccc(OCc2cccc(C(=O)O)c2)cc1 | 1.16 | 2µM | i
O=C(/C=C\c1ccccc1)c1ccccc1O | nt | i[11.4 µM] | nt
CCOc1ccc(NC(=O)c2ccccc2O)cc1 | 2.51 | 1.26µM | i
N[C@@H](C(=O)O)c1ccc(C(=O)O)c(O)c1 | nt | i | nt
O=C(Nc1ccc(Cl)cc1)c1ccncc1 | nt | i | nt
COc1ccc(C(=O)N2CCC[C@@]3(CCN(Cc4ccncc4)C3)C2)cc1 | nt | i[11.4 µM] | nt
COC(=O)c1cccc(Nc2cc(C)nc(-c3ccccc3O)n2)c1 | i | i | nt
COc1ccccc1NC(=O)c1oc2ccccc2c1NC(=O)c1cc(OC)c(OC)c(OC)c1 | i | i | i
Oc1cc2c(c(Cl)c1O)CCNC[C@H]2c1ccccc1 | nt | i | nt
O=[N+]([O-])c1cccc(/C=N\Nc2ccc3ccccc3n2)c1O | nt | 3.2µM | nt
COc1ccccc1Nc1nnc(SCC(=O)N2CCCC2=O)s1 | nt | 20µM | i
COc1ccc2nc(NC(=O)C3CCN(S(=O)(=O)c4cccc5nsnc45)CC3)sc2c1 | 3 | i | i
COc1ccc(-c2cc(=O)c3ccccc3s2)cc1 | 0.88 | 16µM | i
CC(C)(C)OC(=O)N[C@@H](Cc1ccccc1)c1nnc(S(=O)(=O)Cc2cccc(F)c2)o1 | i | i | 14.8
CCC(=O)Oc1ccc(C(CC)C(CC)c2ccc(OC(=O)CC)cc2)cc1 (stereo not given) | i | i | nt
Cc1ccc(C(=O)Nc2ccc3c(c2)OCO3)cc1S(=O)(=O)N1CCCC1 | i | i | i
CC1=CC(=O)CC(C)(C)[C@@]1(O)/C=C\C(C)=C\C(=O)O | nt | i[11.4 µM] | nt
O=C1CCC(c2ccccc2)=NN1c1nc2ccccc2s1 | nt | i[11.4 µM] | nt
CCCCCC[C@@H]([C@H](C)O)n1cnc2c(N)ncnc21 | nt | i | nt
COc1cccc(C(=O)Nc2ccc(S(=O)(=O)NCc3ccco3)cc2)c1 | i | i | i
COc1ccc(COC(=O)N/N=C2/C[C@@H](O)[C@@H](O)[C@@H]3[C@@H]4C(=O)N([C@@H](C)c5ccccc5)C(=O)[C@H]4CC[C@H]23)cc1 | nt | i[11.4 µM] | nt
SMILES | Bst PK mod | FLuc inh | GBA mod
N#Cc1cccc(-c2ccc3ncnc(NC4CCNCC4)c3c2)c1 | nt | i[2.29 µM] | nt
O=C(c1ccncc1)N1CCC2(CC1)CCN(c1ccccn1)CC2 | nt | i[11.4 µM] | nt
CN(C)c1ccc(-c2cncnc2NCCc2cnc[nH]2)cc1 | nt | i[2.29 µM] | nt
COCC(=O)N1CCC2(CC1)CN(c1ccncc1)C2 | nt | i[11.4 µM] | nt
COc1cccc(C(=O)Nc2c(C)n[nH]c2C)c1 | i | i | i
Cc1cnc(CNc2cc(-c3cccc(C#N)c3)ncn2)cn1 | nt | i[2.29 µM] | nt
Cc1occc1C(=O)Nc1nnc(C(F)(F)F)s1 | i | i | ?
CCOc1ncccc1C(=O)Nc1ccc(Cl)cc1 | 3.77 | i | i
COc1ccc(-c2nc3cnc(Oc4ccccc4)nc3n(C3CC3)c2=O)cc1 | nt | i[11.4 µM] | nt
Cc1nc(Nc2ccc3c(c2)OCCO3)c2oc3ccccc3c2n1 | 4.3 | i | i
COc1ccc(NC(=O)C2CCC(=O)N2S(=O)(=O)c2ccc(C)cc2)c(OC)c1 (stereo not given) | 11 | i | i
C=C1c2c(Cl)ccc(O)c2C(O)=C2C(=O)[C@@]3(O)C(O)=C(C(N)=O)C(=O)[C@@H](N(C)C)[C@@H]3[C@@H](O)[C@H]12 | nt | i | nt
COc1ccc(CC(=O)Nc2cc(C)on2)cc1 | i | i | i
CCNc1ncc2nc(C)c(=O)n(Cc3ccc(F)cc3)c2n1 | nt | i[11.4 µM] | nt
Cc1noc(C)c1-c1nc(NCCN2CCOCC2)c2ccccc2n1 | nt | i[2.29 µM] | nt
C[C@H](CCC(=O)O)[C@H]1CC[C@@H]2[C@H]3[C@@H](C[C@@H](O)[C@]21C)[C@]1(C)CC[C@H](O)C[C@@H]1C[C@@H]3O | nt | i[11.4 µM] | nt
CCN(CC)C[C@@H](O)CN1CCCCc2nc(C)c(C)cc21 | nt | i[11.4 µM] | nt
c1ccc(-c2nc3ccccc3nc2N2CCOCC2)cc1 | nt | i | i
COc1ccc(OC)c(N=c2oc3cc(O)ccc3cc2C(N)=O)c1 | i | 13µM | i
C[C@@H]1Cc2ccccc2N1NC(=O)c1ccc(Cl)c(S(N)=O)c1 (stereo not given in full) | nt | i | nt
